# Inconclusive results are not listed. Entries that show only a call come without a potency. Activity calls are given as the source filed them. Unless noted, the call rests on the fitted dose curve; in most records, active means well fitted curve in the direction sought with a large enough effect; inconclusive means small, poorly fitted or top-dose-only effect, or another doubt; inactive means no such curve, though single readings can be large; an effect the other way counts as inactive or inconclusive.
# How the values were obtained:
# [1] = Primary qHTS for inhibitors of La Crosse Virus (LACV) - induced cell death in SH-SY5Y cells (AID 1508616); details: SH-SY5Y LACV cytopathicity rescue, ATP luminescence, 6 d; series mostly up to 9.63 µM;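 further: top concentration of the series differs between compounds; higher means more rescue of cells from virus-induced death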
# In short: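 Protection against LACV-induced cell death is scored in SH-SY5Y cells exposed to compounds and virus (0.01 MOI) for 6 days. Data normalized to virus-infected DMSO wells and virus-free DMSO wells.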
# [2] = Primary qHTS for small molecule stabilizers of the endoplasmic reticulum resident proteome: Secreted ER Calcium Modulated Protein (SERCaMP) assay (AID 1508630); details: SH-SY5Y GLuc-SERCaMP (Gaussia luciferase released on ER calcium loss) secretion, thapsigargin, luminescence; series mostly up to 38.4 µM
# In short: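 GLuc-SERCaMP-expressing SH-SY5Y cells, pretreated 16 h with compound, are challenged with thapsigargin to empty ER calcium stores; after 4 h, coelenterazine is added directly to the medium and luminescence is imaged.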
# Papain (Carica papaya) = Papain (Carica papaya) (UniProt P00784); test: Primary qHTS assay for inhibitors of the protease papain (AID 1645873); details: papain Z-FR-AMC cleavage, AMC fluorescence; series mostly up to 49.8 µM;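 further: papain turnover of Z-FR-AMC read as the AMC fluorescence gain over 10 min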
# [3] = A High-Content qHTS Against Drug Library for the Identification of Small Molecules that Inhibit DYT1 Early Onset Primary Dystonia-Associated Cell Pathology (AID 1645839; calls by dose curve; further: potency means the concentration at half of the fitted maximal effect); details: HEK293 Flp-In EGFP-delE TorsinA, punctate imaging, 48 h; series mostly up to 91.7 µM
# In short: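 Readout: %pathology, the punctate EGFP-TorsinA distribution from imaging, as the primary channel and cell count as the toxicity counterscreen. HEK293 Flp-In cells expressing delE TorsinA were induced with tetracycline and treated with compound for 48 h.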
# [4] = Confirmatory qHTS to identify inhibitors of SARS-CoV-2 cell entry (AID 1645844; calls by dose curve; further: potency means the concentration at half of the fitted maximal effect; nearly all actives have a fitted effect of over 45% in size); details: SARS-CoV-2 pseudotyped particle cell entry, luciferase
# In short: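 HEK293-ACE2 cells (Expi293F stably expressing human ACE2) were pretreated with compounds for 1 hr at 37C, then infected with MLV-based particles carrying Wuhan-Hu-1 spike (C-terminal 19-aa truncation). Luciferase luminescence read after 48 hr; normalized to spike PP (100%) and bald PP (0%).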
# [5] = Primary qHTS to identify inhibitors of SARS-CoV-2 cell entry (AID 1645846; calls by dose curve; further: potency means the concentration at half of the fitted maximal effect; nearly all actives have a fitted effect of over 45% in size); details: SARS-CoV-2 pseudovirus cell entry assay, luminescence; activity change, negative = inhibition: at 57.1 µM (top of the series) unless noted; series mostly up to 57.1 µM
# In short: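 Entry measured by luciferase signal 48 h after adding SARS-CoV-2-S pseudotyped MLV particles to HEK293-ACE2 cells preincubated 1 h with compounds. Normalisation: bald particles and spike particles.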
# [6] = VSVG counterscreen qHTS to identify inhibitors of SARS-CoV-2 cell entry (AID 1645847; calls by dose curve; further: potency means the concentration at half of the fitted maximal effect; nearly all actives have a fitted effect of over 65% in size); details: VSV-G pseudotyped particle entry, luciferase
# In short: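 Luminescence read after 48 h infection at 37 C with VSV-G-pseudotyped MLV particles, following 1 h compound exposure of Expi293F cells stably expressing human ACE2; scaled between bald particle and VSV-G particle wells.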
# [7] = Cytotoxicity counterscreen for inhibitors of SARS-CoV-2 cell entry (AID 1645845; calls by dose curve; further: nearly all actives have a fitted effect of over 50% in size); details: cell viability (SARS-CoV-2 entry assay cells); series mostly up to 57.1 µM
# In short: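 Expi293F/hACE2 cells seeded overnight; cpd pin-transferred in DMSO, 1 h preincubation, + media, 48 h 37 C 5% CO2; ATPLite 1step luminescence; normalized to cells and no cells.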
# [8] = target: Calcium and integrin-binding protein 1 (Homo sapiens) (UniProt Q99828); test: Primary qHTS for Identification of Calcium Integrin Binding Protein 1 (CIB1) Competitor (AID 1508620); details: CIB1-GST / FITC-alphaIIb peptide fluorescence polarization; series mostly up to 114 µM;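 further: GST tagged CIB1 binding a fluorescein labelled alphaIIb integrin peptide tracer; top concentration of the series differs between compounds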
# In short: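 Fluorescence polarization competition: CIB1-GST (1 uM final) preincubated with compound 15 min at room temperature, then FITC-labeled alphaIIb peptide (100 nM final) added for another 15 min. Polarization read at Ex 480/Em 540.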
# [9] = Primary qHTS for inhibitors of nuclear receptor binding SET domain protein 2 (NSD2) in an isogenic RCH-ACV NSD2 p.E1099K mutant (9B) (AID 1645876); details: RCH-ACV NSD2 E1099K (9B) viability, CellTiter-Glo, 72 h; series mostly up to 44.9 µM; further: nearly all actives have a fitted effect of over 70% in size
# [10] = Primary qHTS for inhibitors of nuclear receptor binding SET domain protein 2 (NSD2) in an RCH-ACV wild type WT cells (2C) (AID 1645877); details: RCH-ACV (leukaemia line) NSD2 WT (2C) viability, CellTiter-Glo, 72 h; series mostly up to 44.9 µM; further: nearly all actives have a fitted effect of over 70% in size
# Calcium and integrin-binding protein 1 (Homo sapiens), sequence (Q99828 whole entry, looked up): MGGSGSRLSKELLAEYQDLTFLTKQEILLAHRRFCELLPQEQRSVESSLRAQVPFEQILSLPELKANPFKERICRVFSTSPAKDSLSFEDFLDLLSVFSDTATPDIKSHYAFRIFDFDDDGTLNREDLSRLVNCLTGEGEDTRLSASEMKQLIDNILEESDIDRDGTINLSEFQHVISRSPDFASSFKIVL
# Papain (Carica papaya), sequence (P00784 whole entry, looked up): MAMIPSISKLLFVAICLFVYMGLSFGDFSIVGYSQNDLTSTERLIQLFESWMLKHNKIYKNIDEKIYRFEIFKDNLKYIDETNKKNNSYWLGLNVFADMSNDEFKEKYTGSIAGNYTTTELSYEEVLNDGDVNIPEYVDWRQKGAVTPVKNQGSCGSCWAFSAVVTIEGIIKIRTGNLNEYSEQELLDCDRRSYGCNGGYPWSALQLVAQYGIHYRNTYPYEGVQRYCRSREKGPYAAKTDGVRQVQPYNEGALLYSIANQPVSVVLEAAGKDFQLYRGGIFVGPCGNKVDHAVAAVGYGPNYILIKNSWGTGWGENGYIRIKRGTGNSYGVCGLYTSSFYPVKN
structure (smiles),measurement,setting,value
Oc1ccc2c3c1O[C@H]1c4oc5ccccc5c4C[C@@]4(O)C(C2)N(CC2CC2)CCC314 (stereo partly drawn),Potency,[1],inactive
same,outcome,[2],inactive
same,Potency,Papain (Carica papaya),inactive
COC(=O)N1CCN(C(=O)Cc2ccc(Cl)c(Cl)c2)C(CN2CCCC2)C1 (stereo not drawn),Potency,[1],inactive
same,outcome,[2],inactive
same,Potency,Papain (Carica papaya),inactive
CCCSP(=O)(OCC)SCCC,Potency,[3],inactive
C[CH2][Hg][S]c1ccccc1C(=O)O,Potency,[3],5.01 µM (active)
CCOc1ccccc1-n1c(C(C)N2CCN(C(=O)COc3ccc(Cl)cc3)CC2)nc2ccccc2c1=O (stereo not drawn),Potency,[4],0.0192 µM (active)
same,Potency,[5],10 µM (active)
same,Potency,[6],19.2 µM (active)
COc1cc(C)[nH]c(=O)c1CNC(=O)c1c(C)n([C@H](C)C2CCOCC2)c2ccccc12,outcome,[7],inactive
CN1C(=O)c2ccccc2NC(=O)[C@]12O[C@@H]2c1ccccc1,Potency,[8],inactive
same,Potency,[9],inactive
same,Potency,[10],inactive
CCCN1CCO[C@H]2c3cc(O)ccc3OC[C@@H]21,Potency,[8],inactive
same,Potency,[9],inactive
same,Potency,[10],inactive

# From PubChem BioAssay (NCATS)
